We go through 40 compounds from PubChem BioAssay (NCI).

About 83,000 compounds went through this panel and 20% of them were active in at least one assay; those are over-represented in the sample as a whole.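 96-well plates, one dose, 48 hours. Percent growth reported; active if below 10.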 Calls of active or inactive are those of the source.

The test relates to IGROV1 ovarian. The experiment in a line: NCI-60 one-dose screen, 48 h (100 = growth as untreated, 0 = no growth, -100 = all killed). As to conditions: 10 µM unless noted. As to the method: Growth inhibition of the IGROV1 human tumor cell line is measured as a screen for anti-cancer activity. Cells are grown in 96 well plates and exposed to the test compound for 48 hours. Compounds are tested at a single concentration, which is 10^-5 M for most compounds. The reported endpoint is percent growth (GI% or GIPRCNT), where numbers from 0 - 100% represent growth inhibition, and numbers from -100% - 0 represent cell death. For example, a value of 40 represents 60% growth inhibition. A value of 0 means no net growth occurred over the course of the experiment. A value of -40 indicates 40% of cells at the beginning of the experiment died by the end of the experiment. A value of -100 means all cells are dead at the end of the experiment.
NCI-60 Human Tumor Cell Lines Screen was performed using the standard one-dose NCI protocol, which is described in more detail at https://dtp.cancer.gov/discovery_development/nci-60/default.htm.
Compounds with GIPRCNT values below 10 were considered active. Activity score was based on GIPRCNT using the following formula: […]
Score is 0 for GIPRCNT values of 100 or above, 50 for GIPRCNT values of 0, and 100 for GIPRCNT values of -100.
In the case of `COc1cc(/C=C/c2ccccc2)cc(OC)c1`, the growth is 84.6% (inactive).
Next, `COc1ccc(C2CC(c3ccc(Nc4nc(Nc5ccc(F)cc5)nc(Nc5ccc(Cl)cc5)n4)cc3)=NN2C(C)=O)cc1` (stereo not given): 40.4% (inactive).
In the case of `COc1ccc2cc(C(C)C(=O)Nc3ccc(-c4n[nH]c(=S)n4C4CCCCC4)cc3)ccc2c1` (stereo not given), the growth was 88.9% (inactive).
Next, `CCOC(=O)c1sc2ncc(-c3ccc(OC)cc3)n2c1C`: 81.4% (inactive); `NS(=O)(=O)c1ccc(-n2nc(C(=O)N/N=C\c3ccc(F)cc3)cc2-c2ccc(Br)cc2)cc1`: 73.6% (inactive); `COc1ccc(OC)c(/C=C2\Oc3cc(OCCN4CCC(Cc5ccccc5)CC4)ccc3C2=O)c1`: 76.2% (inactive).
Turning to `CCOC(=O)/C(C#N)=C\Nc1ccc2ncnc(Nc3ccc(Cl)cc3Cl)c2c1`, the growth is 55% (inactive).
Next, `O=c1c2cc(F)ccc2sc2c(NCCO)nc3ccccc3c12`: 104% (inactive).
For `Cc1onc2c(-c3ccccc3)n[nH]c(=O)c12` the value was 140% (inactive); for `COc1cccc(-c2nc(-c3ccc(NC(=O)C(C)C)cc3)[nH]c2-c2ccnc(Br)c2)c1`, 52.1% (inactive).
For the compound `COc1ccc(/C=C(\C#N)n2nnc3c(F)cccc32)cc1`, the growth was 13.2% (inactive).
Turning to `O=C1c2ccccc2NC(n2sc3ccccc3c2=O)N1c1ccccc1` (stereo not given), the growth is 96.5% (inactive).
On to `BrCCCc1n(Cc2ccc3ccccc3c2)c2ccccc2[n+]1Cc1ccc2ccccc2c1`, for which the growth was -71.9% (active).
As to `O=C(/C=C/c1cccc2ccccc12)c1ccc(NC(=O)c2ccccc2CN2C(=O)c3ccccc3C2=O)cc1`, the growth was 79.1% (inactive).
Next, `O=C(N/N=C/c1c(Cl)cccc1Cl)c1ccc(C(F)(F)F)nc1Nc1cccc(C(F)(F)F)c1`: 12.4% (inactive); `Fc1cc2c(cc1Cl)N(c1ncnc3ccc(-c4cnc5cnccn45)cc13)CC2`: 48.2% (inactive); `O=C(Nc1ccc(-c2nc(-c3cccc(OCCN4CCOCC4)c3)c(-c3ccnc(Br)c3)[nH]2)cc1)c1ccccc1`: 43.4% (inactive).
Regarding `COc1cc(CNS(=O)(=O)c2ccc(C)cc2)ccc1OCc1cn(-c2ccccc2)nn1`, the growth is 83.7% (inactive).
For `O=C(/C=C/c1sc(Cl)nc1Cl)c1ccccc1` the value was 91.9% (inactive); for `COc1cc(-c2nc3sccn3c2-c2ccnc(NCCCNS(=O)(=O)c3ccc(F)cc3)n2)ccc1F`, 69.6% (inactive).
On to `CCOC(=O)c1cn2ncnc(Oc3ccc(NC(=O)NCCN(C)C)c(Cl)c3)c2c1C`, for which the growth was 78.7% (inactive).
For `C[C@H]1[C@H]2[C@H]3CC[C@@H]4[C@@]5(C)CC[C@H](O)C(C)(C)[C@@H]5CC[C@@]4(C)[C@]3(C)CC[C@]23CO[C@]1(C)[C@@H](C(=O)/C=C\c1cccnc1)C3` the value was 80.6% (inactive); for `N#C/C(=C\c1cccc2cnccc12)n1nnc2cccc(F)c21`, 26.5% (inactive).
On to `C#Cc1cccc(NC(=O)c2ccc(NC(=O)C=C)cc2)c1`, for which the growth is 70.9% [8.25 µM] (inactive).
For `COc1ccc(N2C(=O)C(Oc3ccccc3)C2c2ccc(C)cc2)cc1` (stereo not given) the value was 102% (inactive); for `COc1ccc(C(=O)n2nc(-c3ccccc3)nc2N)cc1OC`, 73.5% (inactive).
Next, `COc1ccc(-c2cnc3ccccc3n2)cc1`: 94.9% (inactive); `O=c1c2cc(F)ccc2sc2c(NCCCNCCO)nc3ccc(F)cc3c12`: 43.6% (inactive); `Cc1ccc2sc3c(NCCN)nc4ccccc4c3c(=O)c2c1`: 72.4% (inactive).
For `COc1ccc2sc3c(NCCO)nc4ccccc4c3c(=O)c2c1` the value was 113% (inactive); for `O=c1n(Cc2ccc3ccccc3c2)ccn1Cc1ccc2ccccc2c1`, 91.6% (inactive).
In the case of `Cc1ccc(/C=N\NC(=O)c2[nH]c3ccc(F)cc3c2-c2ccccc2)cc1`, the growth is 91.4% (inactive).
For `CCCCn1c(=O)c(-c2cc(-c3ccc(Cl)cc3)nc(-c3ccc(Cl)cc3)c2)cc2ccc(Cl)cc21`, the growth is 105% (inactive).
For `Cc1ccc(-c2nc(N3CCN(C(=O)Nc4ccc(Cl)c(C(F)(F)F)c4)CC3)c3ccccc3n2)cc1` the value was 78.2% (inactive).
Next, `CCOC(=O)c1cn2ncnc(Oc3ccc(NC(=O)NCCN4CCOCC4)c(Cl)c3)c2c1C`: 101% (inactive); `O=C(N=c1oc2ccccc2cc1-c1cc2ccccc2[nH]1)Nc1ccc(Cl)cc1`: 59.7% (inactive).
As to `C[C@H](C(=O)Nc1ccc(S(N)(=O)=O)cc1)S(=O)(=O)c1ccccc1`, the growth is 98.9% (inactive).
For `O=C1c2cccc3cccc(c23)C(=O)N1Nc1nc(NC2CCCCC2)nc(N2CCOCC2)n1` the value was 90.3% (inactive); for `O=C(/C=C/c1sc(Cl)nc1Cl)c1ccc(F)cc1`, 94.8% (inactive).
Regarding `CCOC(=O)c1nc(Nc2ccc(C(C)=O)cc2)sc1C`, the growth is 103% (inactive).
